# PubChem BioAssay (NCI)
# About 83,000 compounds went through this panel and 20% of them were active in at least one assay; those are over-represented in the sample as a whole.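 Compound tested at a single concentration for 48 hours in 96-well plates; a percent growth value below 10 was scored as active.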 Calls of active or inactive are those of the source.
# Tested on: HL-60(TB) leukemia
# Assay: NCI-60 one-dose screen, 48 h (100 = growth as untreated, 0 = no growth, -100 = all killed)
# Conditions: 10 µM unless noted
row,SMILES,growth
1,O=C(Nc1nc(-c2ccc(Cl)cc2)cs1)c1cc(O)c(O)c(O)c1,10.4% (inactive)
2,Cn1c(=O)c2c(nc(Cl)n2CCl)n(C)c1=O,45.7% (inactive)
3,C=C(C)[C@@H]1C/C=C(\COC(=O)[C@H](OC(C)=O)C(NC(=O)c2ccccc2)c2ccccc2)CC[C@H]2O[C@]2(C)CC/C=C(\C)CC1 (stereo not given in full),29.9% [5 µM] (inactive)
4,Cn1cc(-c2nonc2-c2cn(C)c3ccc(F)cc23)c2cc(F)ccc21,17.3% (inactive)
5,O=C(Nc1ccccc1O)c1ccc(CNC(=O)c2ccsc2Nc2ccnc(C(F)(F)F)c2)cc1,7.44% (active)
6,O=C(Cn1ccnc1)NC(c1ccccc1)c1ccccc1,96.7% (inactive)
7,CC(C)c1ccc(C(=O)Nc2sc3c(c2C(N)=O)CCC(=O)C3)cc1,-11.5% (active)
8,NS(=O)(=O)c1cnccc1Sc1ccncc1S(N)(=O)=O,82.5% (inactive)
9,COc1cc(/C=C2\C=C(c3ccc(F)cc3)N(Cc3ccccc3)C2=O)cc(OC)c1OC,75.9% (inactive)
10,Cc1ccccc1CNC(=O)C1CN(c2ccc(Cl)cc2)N(c2ccc(Cl)cc2)C1=O (stereo not given),94.7% (inactive)
11,N=c1sc2ccccc2n1CC(=O)O,114% (inactive)
12,COc1ccc2nc3c(n2c1)C(=O)C(=O)c1ccccc1-3,-48.9% (active)
13,COc1ccc(C(=O)c2ccc(C)cc2)c(OC)c1OC,93.4% (inactive)
14,O=C(/C=C/c1cccnc1)/C=C/c1cccnc1,-43.4% (active)
15,CN1CCN(CCNC(=O)c2cccc(CN3c4cccc5c4C(=Cc4cccnc43)N(C)C5=O)c2)CC1,-6.25% (active)
16,Nc1ncnc2c1N=C(c1ccc([N+](=O)[O-])cc1)CC(c1ccc3c(c1)OCO3)N2 (stereo not given),105% (inactive)
17,C[C@@H]1CC2C3C[C@H](F)C4=CC(=O)C=C[C@]4(C)[C@@]3(F)[C@@H](O)C[C@]2(C)[C@@]1(O)C(=O)CO (stereo not given in full),99.1% (inactive)
18,CCOC(=O)C1=C(C)C(Cl)=N/C1=C\c1[nH]c(Cl)c(C)c1C(=O)OCC,95% (inactive)
19,Cc1cc2ccccc2nc1-c1ccccc1F,97.4% (inactive)
20,O=C(OCC1OC(n2cc(C(F)(F)F)c(=O)[nH]c2=O)CC1OC(=O)c1ccc([N+](=O)[O-])cc1)c1ccc([N+](=O)[O-])cc1 (stereo not given),62.7% (inactive)

row,SMILES,growth
1,COc1ccc(/C=C2\CN(C(=O)C(Cl)Cl)C/C(=C\c3ccc(OC)c(OC)c3)C2=O)cc1OC,-11.4% (active)
2,CCCCn1c(=O)c(-c2cc(-c3ccc(Cl)cc3)nc(-c3ccc(Cl)cc3)c2)cc2ccc(Cl)cc21,100% (inactive)
3,COc1cc(/C=C/c2cc(/C=C/c3ccc(O)c(OC)c3)n(C(=O)Nc3ccc(F)c(Cl)c3)n2)ccc1O,-28.9% (active)
4,CCCOc1ccc(-c2nc(-c3ccc(N)cc3)cs2)cc1,56.7% (inactive)
5,Nc1nc(-c2cnccn2)nn1-c1nc2ccccc2s1,100% (inactive)
6,O=C1/C(=C/c2ccc(Oc3ccccc3)cc2)N=C(c2ccccc2)N1CCc1cccs1,86% (inactive)
7,COc1cc(C2C3CC4CCCC[C@H]4N3[C@@]3(C(=O)Nc4cc(Cl)ccc43)C2C(=O)c2nc3ccccc3[nH]2)cc(OC)c1OC (stereo not given in full),21.8% (inactive)
8,S=C(N/N=C/c1cc(Cl)cc(Cl)c1)NC12CC3CC(CC(C3)C1)C2,104% (inactive)
9,O=c1[nH]c2ccc(Br)cc2c2c1C(c1ccc(Cl)cc1)c1c(ncn3nc(-c4ccco4)nc13)O2 (stereo not given),72.7% (inactive)
10,COc1ccc2nc3nc4ccc[nH]c4cc3c2c1,85.6% (inactive)
11,C/C(=N/NC(=S)Nc1ccccc1)c1nc2ccc(Cl)cc2[nH]1,-11.7% (active)
12,c1csc(-c2c3ccc(=[N+]4CCCCC4)cc-3oc3cc(N4CCCCC4)ccc23)c1,-35.5% (active)
13,Nc1ncc(-c2ccc3ncnc(Nc4cncc(Cl)c4)c3c2)cn1,92.5% (inactive)
14,COc1cc2nc3cc([N+](=O)[O-])ccc3c(NCCNCC(C)(C)O)c2cc1OC,-12.8% (active)
15,C[C@@H]1CN(Cc2ccc(/C=C/c3n[nH]c4ccc5nc(-c6cn[nH]c6C(F)(F)F)c6c(c5c34)CCCC6)cc2)C[C@H](C)O1,46.7% (inactive)
16,COS(=O)(=O)CCN(CCOS(C)(=O)=O)S(C)(=O)=O,82.9% (inactive)
17,CCOC(=O)c1c(C)nc2c(c1N)/C(=C/c1ccc(OC)cc1)C(=O)N2Cc1ccccc1,45.8% (inactive)
18,CC(=O)OC(C)c1cccc(C#N)c1 (stereo not given),105% (inactive)
19,CCN(CC)CCCNC(=O)c1ccc(N)cc1O,82.4% (inactive)
20,COC(=O)c1nc(N)nc(C(=O)OC)c1C(=O)c1ccc(F)cc1,115% (inactive)
